Holding throughout (experiment): NCI-60 one-dose screen, 48 h (100 = growth as untreated, 0 = no growth, -100 = all killed)
Holding throughout (conditions): 10 µM unless noted

The test system of assay [1] is T-47D breast.
Assay [2] deals with BT-549 breast.
Assay [3] has as its system MDA-MB-435 melanoma.
For assay [4], the system named is SW-620 colon.
The test system of assay [5] is MCF7 breast.
Assay [6] deals with HCT-116 colon.
Assay [7] relates to HCC-2998 colon.
In assay [8] the test system is KM12 colon.

The text below walks through data of PubChem BioAssay (NCI).

The panel holds about 83,000 compounds, 20% with a hit somewhere; the sample as a whole holds those more often.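 Interpretation: 100, growth as untreated; towards 0, rising growth inhibition; 0, no net growth; 0 to -100, cell death. Compounds scoring below 10 were considered active.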 Values without a mark were called inactive. Activity calls are given as the source filed them.

As to `Cc1ccccc1COc1ccc(-c2ccnn2-c2ccc(Cl)cc2)cc1`, the growth was 65.4% in assay [1]; 75% in assay [2]; 0.81% (active) in assay [3]; 29.7% in assay [4]; 31.9% in assay [5]; 38.1% in assay [6]. For the same molecule, the growth in assay [7] was 89.1%; in assay [8], 50.7%.
In the case of `O=C(O)c1ccc(N=CC(=O)c2ccc(-c3ccccc3)cc2)cc1`, the growth is 100% in assay [1]; 103% in assay [2]; 103% in assay [3]; 93.3% in assay [4]; 97.6% in assay [5]; 97.9% in assay [6]. In addition, the growth in assay [7] is 96.7%; in assay [8], 102%.
For the molecule `CCOC(=O)c1cc(C(=O)c2ccc(O)c(O)c2)n2ccc(-c3ccn4c(C(=O)c5ccc(O)c(O)c5)cc(C(=O)OCC)c4c3)cc12`, the growth is 77.4% in assay [1]; 96% in assay [2]; 99.9% in assay [3]; 96.1% in assay [4]; 99.1% in assay [5]; 98.2% in assay [6]. The growth in assay [7] was 104%; in assay [8], 97%.
For `Cc1ccc2c(C(C[N+](=O)[O-])c3ccccc3F)c(-c3ccccc3)[nH]c2c1` (stereo not given), the growth in assay [1] was 29.3%; in assay [2], 50%; in assay [3], -30.3% (active); in assay [4] it was 19.7%; in assay [5], 24.4%; in assay [6], 25.9%. For the same molecule, the growth was 73.9% in assay [7] and 23.3% in assay [8].
For `COc1ccc(-n2nc(C)c3c(Oc4ccc(NC(=O)Nc5c(Cl)cccc5Cl)cc4)ncnc32)cc1`, the growth in assay [1] is 87.4%; in assay [2], 117%; in assay [3], 100%; in assay [4], 95.7%; in assay [5], 96.4%; in assay [6], 109%. The growth in assay [7] and in assay [8] was 100% throughout.
For the molecule `Cc1ccc2c(C(C[N+](=O)[O-])c3ccco3)c(-c3ccccc3)[nH]c2c1` (stereo not given), the growth in assay [1] is 16.1%; in assay [2], 53.3%; in assay [3], -34% (active); in assay [4] it was 17.1%; in assay [5], 16.5%; in assay [6] it was 19.6%. Also, the figures for the growth in assay [7] and in assay [8] were 70% and 20.2%, respectively.
For the molecule `COc1ccc(-c2cc(Nc3ccnc(N4CCOCC4)n3)on2)cc1`, the growth was 55.1% in assay [1]; 57.1% in assay [2]; -30.2% (active) in assay [3]; 31.1% in assay [4]; 24.4% in assay [5]; 12.7% in assay [6]. The results for the growth in assay [7] and in assay [8] were 40.4% and 20.3%, respectively.
Turning to `Cc1ccccc1COc1ccc(-c2onc(C)c2-c2ccc(Cl)cc2)cc1`, the growth in assay [1] was 61.1%; in assay [2], 66.2%; in assay [3], -1.01% (active); in assay [4] it was 31.7%; in assay [5], 31.7%; in assay [6], 34%. Moreover, the results for the growth in assay [7] and in assay [8] were 86.6% and 54.3%, respectively.
For `O=c1cc(/C(=C2/C=CC=N2)c2ccc[nH]2)c2cc(Cl)ccc2o1`, the growth was 32% in assay [1]; 52.1% in assay [2]; 9.82% (active) in assay [3]; 34.8% in assay [4]; 70.9% in assay [5]; 44.2% in assay [6]. Also, the figures for the growth in assay [7] and in assay [8] were 89.7% and 38.9%, respectively.
Take `O=C1Nc2c(ccc(Cl)c2Cl)/C1=C\c1cc(C(F)(F)F)cc(C(F)(F)F)c1`: the growth in assay [1] is -0.235% (active); in assay [2] it was 14.9%; in assay [3], -53.4% (active); in assay [4] it was -77.6% (active); in assay [5], -3.68% (active); in assay [6] it was -61.3% (active). The results for the growth in assay [7] and in assay [8] were 12.8% and -74.6% (active), respectively.
Turning to `CC(=O)c1nc2ccccc2n1CC(=O)c1cccc(Cl)c1`, the growth was -11.3% (active) in assay [1]; 34.9% in assay [2]; -27.4% (active) in assay [3]; 23% in assay [4]; 1.85% (active) in assay [5]; 5.82% (active) in assay [6]. Besides, the figures for the growth in assay [7] and in assay [8] were 29.9% and 8.72% (active), respectively.
`COc1ccc(Nc2nc(SC)nc(-c3cccc([N+](=O)[O-])c3)c2C#N)cc1`: the growth is 70.1% in assay [1]; 86.9% in assay [2]; 66.5% in assay [3]; 57.9% in assay [4]; 66.7% in assay [5]; 15.8% in assay [6]. In addition, the growth in assay [7] was 94.3%; in assay [8] it was 97.7%.
Regarding `O=C1c2cc3c(cc2-c2c1c1ccc(Cl)cc1c(=O)n2CCCN1CCOCC1)OCO3`, the growth was 28.6% in assay [1]; 59.6% in assay [2]; 85.4% in assay [3]; 57.2% in assay [4]; 18.5% in assay [5]; 56.3% in assay [6]. The growth is 74.4% in assay [7] and 75.2% in assay [8].
For the molecule `CNc1ccc(-c2cc(=O)oc3ccc(Cl)cc23)cc1`, the growth in assay [1] was 66.8%; in assay [2] it was 21.8%; in assay [3], -11.5% (active); in assay [4], 23.3%; in assay [5], 18.3%; in assay [6], 10%. Moreover, the growth is 31.6% in assay [7] and 15% in assay [8].
For the molecule `FC(F)(F)c1[nH]ncc1-c1nc2ccc3n[nH]c(C#Cc4cccnc4)c3c2c2c1CCCC2`, the growth in assay [1] was 48.8%; in assay [2], 10.3%; in assay [3], 47.8%; in assay [4], 19.2%; in assay [5], 33.9%; in assay [6], 9.04% (active). Also, the growth in assay [7] is 50.4%; in assay [8], 22.7%.
